Screening results from PubChem.
PMP22 txn prim = modulates PMP22 transcription in S16 Schwann cells | S16 Pmp22-F2sN Schwann cells, FLuc/NLuc coincidence luminescence, 24 h | Potency, µM (doses to about 57.5 µM), most hits filed as inhibitors | actives 2% (n = 43,000) | AID 1508649; active = clear falling dose curves in both reporters; inconclusive = both reporters move, but less clearly or upward; inactive = either reporter flat; the % is the NLuc reporter signal
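S16(c9) Schwann cells with FLuc/NLuc coincidence reporter in the Pmp22 3' UTR; compounds pin-transferred, 24 h at 37C. Dual-luciferase read: FLuc first, then NLuc after Stop&Glo, each 10 min at room temperature.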
S16 viability = S16 Schwann cell cytotoxicity; S16 Pmp22-F2sN Schwann cells (luciferase reporters placed in the Pmp22 gene) viability, CellTiter-Glo, 24 h; Potency, µM (highest dose often 57.5 µM), usual class: cytotoxic; actives 0.48% (n = 43,000); note: nearly all actives have a fitted effect of over 65% in size
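CellTiter-Glo counter-screen, qHTS, 1536-well. Cells: S16(c9) Pmp22-F2sN, 500-1,000/well in DMEM + 10% FBS. Cpd 23 nL pin transfer, 24 h, 37C/5% CO2. Read: luminescence, CCD imager.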
OvCa metastasis = ovarian cancer metastasis inhibition, 3D TME model | SKOV3ip1-GFP adhesion/invasion on 3D omental model, fluorescence | actives 0.1% (n = 46,000) | Potency, µM (doses to about 45.8 µM), actives largely listed as inhibitors | AID 1963576; note: nearly all actives have a fitted effect of over 65% in size
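qHTS, 4-pt dose (0.36-46 umol/L); SKOV3ip1-GFP, 1,200 cells/well, no FBS; primary omental fibroblast/mesothelial co-culture 48 h pre-grown; 2 h RT + 16 h 37 C; PBS wash, 4% PFA; GFP count 488/509 nm.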
mTORC1 inh = inhibitors of mTORC1 signaling in Tsc2-/- p53-/- MEF cells; Tsc2-/- p53-/- MEF, phospho-rpS6 immunofluorescence/PI, 24 h; Potency, µM (series often up to 38.3 µM), actives largely listed as inhibitors; AID 493208; actives 0.78% (n = 44,000); note: nearly all actives have a fitted effect of over 50% in size
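Cell-based qHTS: Tsc2-/- p53-/- MEF, 24 h cpd, 37 °C; fix/perm, anti-phospho-S6 Alexa-488 + PI; Acumen 488 nm scan; pS6/PI ratio, % positive cells; rapamycin 7.5 nM = inhibition ref; PI count = viability.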
GALC G270D act = galactocerebrosidase G270D activity enhancement, cell-based; P54803; 145M-Twi-hGALC-G270D cells (Twitcher mouse brain line with human GALC G270D), HMU-beta-Gal fluorescence, 48 h; Potency, µM (doses to about 57.5 µM), hits mostly activators; actives 0.1% (n = 45,000); note: nearly all actives have a fitted effect of over 65% in size
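Fluorescence readout: HMU-β-gal cleavage by mutant GALC (0.1 mM final, citrate/phosphate pH 5.2 with 1 mg/mL taurocholate), stopped with carbonate/bicarbonate plus Triton X-100. Cells: murine Twitcher 145M-Twi expressing human G270D GALC; qHTS for activators.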
NLuc sat counter = NanoLuc enzyme inhibition artifact for PMP22 screen; shares compounds with PMP22 txn prim; Secreted NLuc enzyme (filtered S16 cell medium), Nano-Glo luminescence; Potency, µM (doses to about 57.5 µM), most hits filed as inhibitors; actives 4% (n = 690)
NLuc Km counter = NanoLuc inhibition at Km substrate, PMP22 artifact check; shares compounds with PMP22 txn prim; secreted NLuc enzyme, coelenterazine luminescence, Km conditions; Potency, µM (doses to about 57.5 µM), hits mostly inhibitors; actives 5% (n = 690)
FLuc ctr PMP22 = firefly luciferase enzyme inhibition artifact for PMP22 screen | shares compounds with PMP22 txn prim | purified P. pyralis FLuc, luminescence, 10 min | Potency, µM (series often up to 57.5 µM), hits mostly inhibitors | 690 tested, under 10 active | AID 1508640
Target sequence (P08659 whole entry, looked up): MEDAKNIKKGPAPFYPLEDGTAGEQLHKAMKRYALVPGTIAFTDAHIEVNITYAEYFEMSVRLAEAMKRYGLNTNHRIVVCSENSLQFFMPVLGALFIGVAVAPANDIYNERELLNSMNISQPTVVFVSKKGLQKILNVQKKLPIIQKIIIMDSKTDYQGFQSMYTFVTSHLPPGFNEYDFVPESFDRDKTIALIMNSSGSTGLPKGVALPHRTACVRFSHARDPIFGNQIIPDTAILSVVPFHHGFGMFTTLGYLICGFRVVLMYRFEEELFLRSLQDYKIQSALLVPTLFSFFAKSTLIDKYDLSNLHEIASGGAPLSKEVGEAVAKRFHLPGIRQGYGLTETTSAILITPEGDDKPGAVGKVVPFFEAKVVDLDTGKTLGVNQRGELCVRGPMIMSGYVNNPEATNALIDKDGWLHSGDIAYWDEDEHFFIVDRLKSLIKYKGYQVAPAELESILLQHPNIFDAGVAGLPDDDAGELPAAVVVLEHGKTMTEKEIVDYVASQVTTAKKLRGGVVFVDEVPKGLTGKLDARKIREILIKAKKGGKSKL
S16 F2sN tox cnf = S16 Schwann cell cytotoxicity, confirmatory; Potency, µM (top dose mostly 57.5 µM), actives largely listed as cytotoxic; S16 Schwann cells viability, CellTiter-Glo ATP luminescence, 24 h; actives 7% (n = 690); shares compounds with PMP22 txn prim; AID 1508641
PMP22 txn cnf = PMP22 transcription modulation, confirmatory; S16 Schwann cells Pmp22-F2sN, dual luciferase, 24 h; Potency, µM (titrated, usually from 57.5 µM), usual class: inhibitors; shares compounds with PMP22 txn prim; AID 1508646; actives 22% (n = 690); active = clear falling dose curves in both reporters; inconclusive = both reporters move, but less clearly or upward; inactive = either reporter flat; the % is the FLuc reporter signal
PMP22 HiBiT cnf = confirmation of modulators of rat PMP22 protein expression; S16 Schwann cells Pmp22-HiBiT, luminescence, 48 h; shares compounds with PMP22 txn prim; 95 tested, under 10 active; Potency, µM (highest dose often 27.9 µM), usual class: inhibitors
A number is an active result; - = inactive; ? = inconclusive; . = no result shown. Most compounds without a hit are left out; they make up all but 2.6% or so of the library. Unless noted, calls come from the whole dose curve; as a rule, active = well fitted curve in the direction sought with a large enough effect; inconclusive = small, poorly fitted or top-dose-only effect, or another doubt; inactive = no such curve, though single readings can be large; an effect the other way counts as inactive or inconclusive.

SMILES | PMP22 txn prim | S16 viability | OvCa metastasis | mTORC1 inh | GALC G270D act | others
O=C(c1ccccc1)c1ccc2nc(N3CCN(c4ccc(F)cc4)CC3)c3nncn3c2c1 | ? | - | - | 4.1µM | -
CCOc1ccc(/C=C/c2nc(C#N)c(NCc3ccccc3)o2)cc1 | ? | - | - | ? | - | NLuc sat counter=-;NLuc Km counter=-;FLuc ctr PMP22=-;S16 F2sN tox cnf=-;PMP22 txn cnf=-
Cc1ccc(NC(=O)N(Cc2ccc3c(c2)OCO3)C2CCN(Cc3ccccc3)CC2)cc1C | 14µM | ? | ? | ? | - | NLuc sat counter=-;NLuc Km counter=?;FLuc ctr PMP22=-;S16 F2sN tox cnf=?;PMP22 txn cnf=?
CC(C)N[C@@H]1CCn2c(=O)[nH]c3cccc(c32)[C@@H]1O | . | . | - | . | .
C[C@@H]1[C@@H](CC(C[C@H]2O[C@@H]3O[C@]4(C)CC[C@@H]5[C@H](C)CC[C@@H]([C@H]2C)[C@@]35OO4)C[S+](=O)([O-])c2ccc(COC(=O)N(C)C)cc2)O[C@@H]2O[C@]3(C)CC[C@H]4[C@H](C)CC[C@@H]1[C@@]24OO3 (some centres undefined) | . | . | - | . | .
O=C(Nc1ccc(Cl)c(C(F)(F)F)c1)c1ccc2c(c1)CCN2S(=O)(=O)c1ccccc1 | ? | 22µM | - | 8.3µM | -
COc1ccc(CNC(=O)Cn2c(SCC(=O)Nc3ccc(C)c(C)c3)nc3ccccc32)cc1 | ? | - | ? | 16µM | -
CCCOC(=O)c1c(C)oc2c1cc(NS(=O)(=O)c1ccc(OCC)cc1)c1ccccc12 | 8.9µM | - | - | ? | - | NLuc sat counter=-;NLuc Km counter=-;FLuc ctr PMP22=-;S16 F2sN tox cnf=-;PMP22 txn cnf=?
COc1ccc2nc(NC(=O)c3nc(S(=O)(=O)Cc4cccc(C)c4)ncc3Cl)sc2c1 | 6.2µM | 10µM | ? | 6.6µM | -
Cc1ccc(CNC(=O)c2ccc(Nc3nc4ccccc4n4nnnc34)cc2)cc1 | 8µM | ? | - | ? | - | NLuc sat counter=-;NLuc Km counter=-;FLuc ctr PMP22=-;S16 F2sN tox cnf=?;PMP22 txn cnf=9.9µM;PMP22 HiBiT cnf=?
O=C(NCCc1ccc(Cl)cc1)c1ccc(Nc2nc3ccccc3n3nnnc23)cc1 | ? | ? | - | ? | -
C=C[C@@H]1CN2CCC1C[C@@H]2[C@@H](O)c1ccnc2ccccc12 (some centres undefined) | . | . | - | . | .
CCCNC(=O)c1cnn2c(C)c(Cc3c(C)cc(C)cc3C)c(C)nc12 | 16µM | ? | - | - | - | NLuc sat counter=?;NLuc Km counter=22µM;FLuc ctr PMP22=-;S16 F2sN tox cnf=-;PMP22 txn cnf=?
CCOc1ccc2nc(NC(=O)c3cccn(Cc4ccc(C)cc4)c3=O)sc2c1 | - | - | - | - | -
COc1ccc(N2CCN(C(=O)C3CCCN(S(=O)(=O)c4ccc5c(c4)CCCN5C(C)=O)C3)CC2)cc1 (centres undefined) | 14µM | ? | - | 7.4µM | -
CN1CCN(c2oc(-c3ccc(COc4ccccc4)o3)nc2C#N)CC1 | - | - | - | - | -
CCOC(=O)c1ccc(NC(=O)c2sc3nc4c(cc3c2N)N2CCC4CC2)cc1 | ? | - | - | - | 14µM
COc1ccc2c(c1OC)CN1CCc3cc4c(cc3C1C2)OCO4 (centres undefined) | . | . | - | . | -
CC(=O)c1ccc(NC(=O)c2sc3nc4c(cc3c2N)N2CCC4CC2)cc1 | ? | - | - | - | -
COc1ccc2c(c[n+](C)c3c4cc5c(cc4ccc23)OCO5)c1OC | . | . | 23µM | . | .
C=C[C@@H]1CN2CCC1C[C@H]2[C@H](O)c1ccnc2ccccc12 (some centres undefined) | . | . | - | . | .
Cc1ccc([N+](=O)[O-])[c]2c1[O][Hg]2 | . | . | . | . | -
Cc1ccc(NC(=O)CSc2nc(-c3ccco3)cc(C(F)(F)F)n2)c(C)c1 | ? | ? | ? | 0.83µM | -
CO[C@H]1CCC(O[C@H]2C[C@H]([C@]3(C)CC[C@]4(C[C@H](O)[C@@H](C)[C@@H]([C@@H](C)C=C(C)C(=O)[C@H](C)C[C@H](C)C(=O)O)O4)O3)O[C@]3(O[C@@H]([C@H]4O[C@@](O)(CO)[C@H](C)C[C@H]4C)C[C@H]3C)[C@H]2C)O[C@H]1C (some centres undefined) | . | . | - | . | .
C[C@](O)(COc1ccc(C#N)cc1)C(=O)Nc1ccc(C#N)c(C(F)(F)F)c1 | . | . | - | . | .
